High-throughput results (PubChem BioAssay)
An excerpt weighted towards active compounds, which were near 10% of everything screened.
JMJD2A Tudor = JMJD2A Tudor domain (human) inhibition; Potency, µM (top dose mostly 114 µM), actives largely listed as inhibitors; AlphaScreen JMJD2A-Tudor / H3K4me3 peptide binding; AID 504339; O75164; 390,000 tested, 4.4% active; further: nearly all actives have a fitted effect of over 50% in size
G9a inh = blocks human histone lysine methyltransferase G9a; 350,000 tested, 8.8% active; Potency, µM (titrated, usually from 102 µM), usual class: inhibitors; AID 504332; G9a H3K9 monomethylation, AlphaScreen, 2 h; further: nearly all actives have a fitted effect of over 75% in size
Target sequence (Q96KQ7 913-1193 limits assumed): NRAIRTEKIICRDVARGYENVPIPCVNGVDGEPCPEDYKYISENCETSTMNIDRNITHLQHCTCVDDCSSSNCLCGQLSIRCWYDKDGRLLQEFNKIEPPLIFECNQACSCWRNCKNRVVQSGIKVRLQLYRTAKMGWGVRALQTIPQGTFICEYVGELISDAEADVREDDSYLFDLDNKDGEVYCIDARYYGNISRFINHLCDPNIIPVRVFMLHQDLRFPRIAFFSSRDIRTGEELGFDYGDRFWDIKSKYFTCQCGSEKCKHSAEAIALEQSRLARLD
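Readings reflect AlphaScreen signal from monomethyl-H3K9 antibody detection. HMT at 20 nM; substrate b-H3K9 500 nM; cofactor SAM 20 uM; 2 h RT reaction; compounds tested as titrations in qHTS with 15 min preincubation.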
Six1-Eya2 inh = blocks human Six1 binding to Eya2; AlphaScreen GST-Six1/His-Eya2 binding, biochemical; hits give low values; activity change, % (concentration not given with the values); 360,000 tested, 0.56% active; Q15475+O00167; AID 651725; in the data active means activity change below about -65%; inconclusive means mostly about -30% to -63%
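AlphaScreen with GST-Six1 and His-Eya2 (5X mix: 250 nM and 500 nM), glutathione donor and nickel acceptor beads; buffer 50 mM Tris pH 8.0, 300 mM NaCl, 1 mM TCEP; 1 h at 37 C in the dark.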
HP1b binding inh = HP1-beta chromodomain-methylated histone interaction inhibition | 390,000 tested, 0.56% active | AlphaScreen HP1-beta / biotin-H3K9me3 peptide binding | P83916 | Potency, µM (highest dose often 114 µM), hits mostly inhibitors; further: nearly all actives have a fitted effect of over 70% in size
Target sequence (P83916 whole entry, looked up): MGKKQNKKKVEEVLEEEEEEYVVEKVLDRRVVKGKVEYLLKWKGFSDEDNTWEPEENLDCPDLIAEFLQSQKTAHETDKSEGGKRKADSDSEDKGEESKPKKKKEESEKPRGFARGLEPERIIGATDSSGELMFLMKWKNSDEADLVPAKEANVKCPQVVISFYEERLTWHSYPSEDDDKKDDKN
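AlphaScreen: HP1-beta (50 nM) preformed 30 min with biotin-H3(1-18)K9me3 peptide (50 nM) in PBS pH 7.4, 0.01% Tween-20. Compound added for 30 min at RT, then streptavidin donor/nickel chelate acceptor beads (10 ug/mL) for 30 min.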
BAZ2B block = inhibitors of human BAZ2B bromodomain | Q9UIF8 | AlphaScreen BAZ2B-H3K14Ac peptide displacement | Potency, µM (highest dose often 114 µM), hits mostly inhibitors | 360,000 tested, 4.4% active; further: nearly all actives have a fitted effect of over 60% in size
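Protein-peptide AlphaScreen: BAZ2B 50 nM, b-H3K14Ac 50 nM, 1x PBS pH 7.4 + 0.01% Tween-20. Preincubation 30 min RT; cpd 30 min RT (top 110 uM); beads 20 min RT, light-protected.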
CtBP-E1A inh = CtBP/E1A binding inhibition. AlphaScreen GST-E1A/His-CtBP binding, 1536-well; hits give low values. activity change, % (no concentration beside the values). 340,000 tested, 0.49% active; in the data active means activity change below about -65%; inconclusive means mostly about -30% to -63%
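In 5 uL wells, 23 nL compound meets equimolar GST-E1A and His-CtBP (5X stock 125 nM each) for 2 h, 37 °C. Beads (5X, 50 ug/mL) then 1 h, 37 °C, dark.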
Hits are given with their value; i = inactive; ? = inconclusive; nt = not tested or not shown; ! = a repeat was not active; [ ] = another dose, or the depositor's remark. Unless noted, the call rests on the fitted dose curve; in most records, active means well fitted inhibition curve with a large enough effect; inconclusive means small, poorly fitted or top-dose-only effect; inactive means no such curve, though single readings can be large or run the other way.

SMILES	JMJD2A Tudor	G9a inh	Six1-Eya2 inh	HP1b binding inh	BAZ2B block	CtBP-E1A inh
Cc1ccc(Cn2ccn(CC(=O)Nc3c(C)cc(C)cc3C)c(=O)c2=O)cc1	i	i	nt	i	i	nt
COc1cc(C=NCc2ccccc2)ccc1O	nt	nt	i	nt	nt	i
S=c1[nH]nc(COc2ccccc2)n1/N=C/c1ccc(Br)s1	56µM	7.9µM	i	i	i	i
COc1ccc(C(=O)OCC(=O)N2CCN(C(=O)c3ccco3)CC2)c(OC)c1OC	nt	nt	i	nt	nt	i
CN(C)c1oc(-c2ccccc2Cl)nc1S(=O)(=O)c1ccccc1	?	79µM	i	i	?	i
COc1ccccc1Nc1nnc(SCC(=O)Nc2nc(-c3ccc(F)cc3)cs2)s1	i	nt	i	i	i	nt
Cc1cc(OCC(=O)Nc2cnn(CCCC(=O)O)c2)ccc1Cl	i	14µM!	i	i	i	i
CNC(=S)N1N=C(c2ccc(Br)cc2)CC1c1ccc(Br)cc1 (configuration not stated)	i	i	i	i	i	i
COc1cccc([C@@H]2Oc3ccc(OC)cc3C(=O)[C@H]2OC(=O)NCc2ccc3c(c2)OCO3)c1	nt	45µM	nt	nt	i	nt
CCn1c(Cl)c(C=O)s/c1=N\S(=O)(=O)c1ccccc1	i[11.4 µM]	45µM	i	i	i	i
COc1ccc(N=CC2CCCCC2=O)c([N+](=O)[O-])c1 (configuration not stated)	25µM	nt	?	45µM	nt	?
Cc1ccc(Nc2sc(C(=O)c3ccccc3)c(N)c2S(=O)(=O)c2ccccc2)c(C)c1	i	i	nt	i	i	nt
CCc1cccc(NS(=O)(=O)c2ccc3c(c2)N(CC(=O)OC)C(=O)CS3)c1	i	i	nt	i	i	nt
CCOc1ccc(CCNC(=O)c2cc3c(=O)n(CC)c4ccccc4c3s2)cc1OCC	i	i	nt	i	i	nt
Cc1ccc(-c2nc(NC(=O)CSc3ncnc4sc5c(c34)CCC(C)C5)ns2)cc1 (configuration not stated)	i	i	nt	i	i	nt
CCN(C=NC1=NN(c2cccc(C(F)(F)F)c2)CC1)CC	50µM	?	?	?	50µM	i
COc1cccc(C(=O)Nc2ccc(NC(C)=O)cn2)c1	i	i	i	i	i	i
C/C(CC(=O)Nc1ccc(C)c(Cl)c1)=N\NC(=O)c1cccc(O)c1	i	nt	i	i	i	i
COc1cc(C2c3c(-c4c(C)cc(C)cc4O)n[nH]c3C(=O)N2Cc2ccco2)cc(OC)c1OC (configuration not stated)	i	i	nt	i	i	nt
CC(C)c1cnc2c(c1SCC(=O)c1ccc(Cl)cc1)c(=O)n(C)c(=O)n2C	i	i	nt	i	i	nt
COc1ccccc1C1=Nn2c(nnc2-c2ccccc2C)SC1	i	nt	nt	nt	nt	nt
Cc1sc(NC(=O)C2CCCCC2C(=O)O)c(C(N)=O)c1-c1ccccc1 (configuration not stated)	i	35.5µM	i	i	i	i
CCc1n[nH]c(=S)n1/N=C/c1ccc2c(c1)OCO2	4.5µM	nt	i	i	i	i
Cc1ccc(Nc2nnc(SCC(=O)Nc3ncc(C(F)(F)F)cc3Cl)s2)cc1	i	7.1µM	i	i	i	i
COc1ccc(NC(=O)CCS(=O)(=O)c2ccc(Br)s2)cc1	i	17.8µM	i	i	?	i
SMILES	JMJD2A Tudor	G9a inh	Six1-Eya2 inh	HP1b binding inh	BAZ2B block	CtBP-E1A inh
CC1C(=O)N2CCCc3cc(NC(=O)C(=O)NCCc4c[nH]c5ccccc45)cc1c32 (configuration not stated)	?	28.2µM	i	i	i	i
CCc1cc2c(=O)n(Cc3ccco3)c(SCC(=O)NC3CCS(=O)(=O)C3)nc2s1 (configuration not stated)	i	50.1µM	i	i	i	i
Cc1cc(C([O-])=C(C(=S)Nc2ccccc2)[n+]2ccccc2)c(C)n1-c1ccccc1	31.6µM	nt	i	?	nt	i
CC(=O)c1cc(-c2ccccc2)n(CCC(=O)NC2CCCCC2)c1C	i	i	i	i	50.1µM!	i
CCC1CN(C(=O)Nc2cccc3c2CCCC3)c2cc(Cl)ccc2O1 (configuration not stated)	i	i	nt	i	i	nt
O=C(NC(=S)N1CCN(c2ccc(F)cc2)CC1)c1cccs1	i	50.1µM	i	i	?	i
Cc1ccc([N+](=O)[O-])c2c1C(N1CCCC1)C(C)(C)O2 (configuration not stated)	i	11µM	i	i	?	nt
CC1Cc2cc(/C(O)=C3/C(=O)C(=O)N(CCCn4ccnc4)C3c3ccc([N+](=O)[O-])cc3)ccc2O1 (configuration not stated)	?	nt	i	i	nt	i
Fc1ccc(NCc2cccnc2)cc1F	79.4µM	?	i	i	?	i
O=[N+]([O-])c1c(NCCO)cc(N2CCC3(CC2)OCCO3)c2nonc12	i	i	i	i	i	i
Cc1cc(C)n(-c2nc3cc(Cl)ccc3nc2N2CCN(c3cccc(C)c3C)CC2)n1	i	i	nt	i	i	nt
COC1(c2ccccc2)NC(=S)NN=C1c1ccccc1 (configuration not stated)	i	?	?	i	i	?
COc1ccccc1N1CCN(/N=C/c2ccc(Cl)c([N+](=O)[O-])c2)CC1	?	nt	?	?	18µM	nt
OCCN(C=NC1=NN(c2cccc(C(F)(F)F)c2)CC1)CCO	?	nt	i	i	i	i
Oc1[nH]c(=S)sc1/C=C1\C(c2ccccc2)=Nc2ccccc21	16µM	2.5µM	i	i	?	i
CC1=Nc2cc(C(=O)NC3CCCC3)ccc2Sc2ccc(C)cc21	i	i	nt	i	i	nt
COc1ccccc1CNC(=O)c1ccc2c(c1)sc1nc(-c3ccc(F)cc3)cn12	i	i	nt	i	i	nt
COc1ccc(CNC(=O)COC(=O)c2cncc(Br)c2)cc1	i	40µM	i	i	i	i
O=c1c(N2CCN(c3cccc(Cl)c3)CC2)csc2ccccc12	39.8µM	?	nt	i	?	nt
Cc1ccc(-n2nc3c(=O)n(CC(=O)NCC(C)c4ccccc4)nc(C)c3c2C)cc1 (configuration not stated)	i	i	nt	i	i	nt
CC(C)(C)c1cc(/C=N/NC(=O)C[n+]2ccccc2)cc(C(C)(C)C)c1O	56µM	i	i	i	50µM	i
Cc1cccc(C)c1OC(=O)CSc1nnc(-c2cccs2)o1	i	?	nt	i	i	nt
CC(C)(C)c1cccc(Oc2nn[nH]n2)c1	i	79µM	i	i	i	i
Cc1cc(C)c(NC(=O)CN2C(=O)c3cccnc3Oc3ccc(C)cc32)c(C)c1	i	i	nt	i	i	nt
CCS(=O)(=O)N1CC(=O)N(c2ccccc2C)C(C)(C(=O)NC2CCCCC2)C1 (configuration not stated)	i	i	nt	i	i	nt
